# Results published in PubChem BioAssay AID1117359 (Southern Research Institute, 2015).
# The whole screen tested about 1,500 compounds, of which about 460 (31%) were called active.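 Rule for the calls: active = viability at or below 80% at any tested concentration, marking the compound as toxic; inactive = the rest.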 Not all results are given here. Entries with a potency or affinity are not part of this list.
# Experiment: viability loss in THP-1 monocytes – THP-1 cells, cytotoxicity control for Vif-APOBEC3G degradation inhibitor project, dose response (AID 1117359)
# Conditions: THP-1 viability, CellTiter-Glo luminescence, 72 h; series mostly up to 40 µM
row,Compound,outcome
1,CC1(OC(=O)CCc2ccccc2)C(=O)C=C2C=C(c3ccsc3)OC=C2C1=O (stereo unspecified),inactive
2,CCOC(=O)C1(Cc2ccc(OC)cc2)CCN(C(=O)Cc2cccnc2)CC1,inactive
3,CCOc1ccc(-n2c(SCC(=O)Nc3cc(C)on3)nnc2-c2c[nH]c3ccccc23)cc1,inactive
4,O=C(CC(=O)NN=Cc1ccc2c(c1)CCC2)NN=Cc1ccc2c(c1)CCC2,inactive
5,COc1cc2ccccc2nn1,inactive
6,C/C(=N\NC(=O)c1ccc(NS(=O)(=O)c2cccs2)cc1)c1ccccc1,inactive
7,CCN1CCN(C(=O)C2COc3ccccc3O2)CC1 (stereo unspecified),inactive
8,O=C(COC(=O)c1ccc(NS(=O)(=O)c2cccs2)cc1)NCc1ccco1,inactive
9,O=C(O)CCc1ccc(-c2cccs2)n1-c1ccc(C(=O)O)cc1,inactive
10,O=C(c1ccc(=O)oc1)N1CCCc2ccccc21,inactive
11,O=C(Cc1ccccn1)c1ccncc1,inactive
12,Cc1cc(O)ccc1-c1cnc2ccccc2n1,inactive
13,Cc1cc(/C=C2\SC(=S)NC2=O)c(C)n1-c1ccc(O)cc1,inactive
14,O=C(NCC1CCCO1)c1cc2ccccc2oc1=O (stereo unspecified),inactive
15,NS(=O)(=O)c1ccc(CCNC(=O)CCS(=O)(=O)c2ccc(Br)cc2)cc1,inactive
16,CC(OC(=O)/C=C/c1ccco1)C(=O)NC1CCCCC1 (stereo unspecified),inactive
17,CC(=O)Nc1ccc(NC(=O)C(C)OC(=O)CCc2c[nH]c3ccccc23)cc1 (stereo unspecified),inactive
18,CCOc1ccccc1C(O)C1=CC(=O)c2ccccc2C1=O (stereo unspecified),inactive
19,O=c1ccc2c(-c3ccccc3S(=O)(=O)O)c3ccc(O)c(O)c3oc-2c1O,inactive
20,CCOc1cccc(C(=O)Nc2ccccc2OC(F)F)c1,inactive
21,CC(=O)Nc1nnc(SCC(=O)N2CCCc3ccccc32)s1,inactive
22,O=C(Nc1ccc(F)c(Cl)c1)c1cccnc1,inactive
23,Clc1ccc2c(c1)nc1n2CCCC1,inactive
24,FC(F)Oc1ccccc1NC(=S)Nc1cccnc1,inactive

row,Compound,outcome
1,CN(C)c1nc(N)nc(CSc2nc3c(c(=O)n(C)c(=O)n3C)n2Cc2ccccc2F)n1,inactive
2,CCS(=O)(=O)c1ccc2oc(Nc3cccc(OC)c3)nc2c1,inactive
3,CC1CCN(S(=O)(=O)c2ccc(C(=O)NCc3ccc4c(c3)OCO4)cc2)CC1,inactive
4,CC(C)(C)c1nnc(NC(=O)c2ccc(Cl)nc2)s1,inactive
5,CCn1c(C)nc2cc(C(=O)N/N=C/c3ccc(O)c(O)c3O)ccc21,inactive
6,Cc1cccc(N/N=C/c2ccc(O)c(O)c2O)c1,inactive
7,Cc1cc(C)c2c(c1)[C@@H]1C=CC[C@@H]1[C@H](c1ccc(S(=O)(=O)N3CCOCC3)cc1)N2,inactive
8,Cc1oc(-c2ccccc2)nc1C(=O)OCC(=O)NCc1ccc(F)cc1,inactive
9,CCC1(C(N)=O)CC2C=CC1C2 (stereo unspecified),inactive
10,Cc1ccc(NC(=O)CCCCCC2NC(=O)NC2C)cc1 (stereo unspecified),inactive
11,O=C(CN1C(=O)c2ccccc2C1=O)NCC(=O)OCC(=O)c1cccc([N+](=O)[O-])c1,inactive
12,C=C(C)C(=O)Nc1ccc2c(c1)OCCOCCOCCO2,inactive
13,O=C(O)CCc1ccc(S(=O)(=O)Nc2cc(C(F)(F)F)ccc2N2CCCC2)cc1,inactive
14,CCCCNC(=O)CN1C(=O)CSc2ccc(S(=O)(=O)N3CCOCC3)cc21,inactive
15,CCCC(=O)NNC(=O)Nc1ccccc1,inactive
16,Cc1c(Cl)cccc1NC(=O)CC(Cc1ccccc1)C(=O)O (stereo unspecified),inactive
17,CCN(CC)c1ccc(NC(=O)c2c(C)noc2C)cc1,inactive
18,CCNC(=S)Nc1ccc(N(c2ccccc2)C(C)C)cc1,inactive
19,CSc1nc(N2CCOCC2)c2c3c(sc2n1)CCC3,inactive
20,Cc1nn(CC(=O)Nc2ccccn2)c(C)c1Br,inactive
21,CC(=O)c1ccc(N2CCN(C(=O)c3ccc4c(c3)OCO4)CC2)cc1,inactive
22,CC(C)(CS(=O)(=O)[O-])NC(=O)CC[N+](C)(C)CCO,inactive
23,CCOc1cc(N2CCOCC2)c(OCC)cc1NC(=O)CSc1ncn[nH]1,inactive
24,CCOc1ccc(S(=O)(=O)N2CC(=O)Nc3ccccc32)cc1C#N,inactive

row,Compound,outcome
1,O=C(N/N=C/C=C/c1ccco1)c1cccs1,inactive
2,O=C(CSc1nc2cc([N+](=O)[O-])ccc2n1-c1ccccc1)NCc1ccc2c(c1)OCO2,inactive
3,COCCCN1C(=O)N(c2ccc(F)cc2)C(=O)C1CC(=O)Nc1ccc(OC)cc1 (stereo unspecified),inactive
4,Cc1ccc(S(=O)(=O)OCC(=O)Nc2ccc(C(=O)O)c(O)c2)cc1,inactive
5,CC(C)CCN1CCN(Cc2cccn2-c2cccnc2)CC1CCO (stereo unspecified),inactive
6,NS(=O)(=O)c1ccc(NC(=O)COC(=O)c2cc(Cl)ccc2[N+](=O)[O-])cc1,inactive
7,Cc1cc(NC(=O)C2CCCC2)n(-c2nc3ccccc3[nH]2)n1,inactive
8,CCN(c1ccc(NC(=O)COC(=O)c2ccc([N+](=O)[O-])o2)cc1)C(C)C,inactive
9,CSc1ccc(/C=N/n2c(C3CCCCC3)n[nH]c2=S)cc1,inactive
10,NS(=O)(=O)c1ccc(N=Nc2ccc(=O)[nH]c2O)cc1,inactive
11,O=C(O)c1cccc2c1Oc1ccccc1S2(=O)=O,inactive
12,CC(C)(C)CN1CCNC(=O)C1CC(=O)NCCc1ccccc1C(F)(F)F (stereo unspecified),inactive
13,CCCCC1=CC2=CC(=O)C(C)(OC(=O)C3CCCC3)C(=O)C2=CO1 (stereo unspecified),inactive
14,Cc1cccc(OCc2nc(C)cc(=O)[nH]2)c1,inactive
15,OC(c1ccc(Cl)cc1)C(O)c1nc2ccccc2[nH]1 (stereo unspecified),inactive
16,COc1ccc(NC(=O)c2cc(-c3ccco3)nc3ccccc23)cc1S(=O)(=O)N1CCOCC1,inactive
17,COc1ccc(N(CC(=O)NCc2ccccc2C)S(=O)(=O)c2ccc(C)cc2)cc1OC,inactive
18,CCc1cccc(CC)c1-n1c(SCC(=O)N2CCCc3ccccc32)nc(O)cc1=O,inactive
19,CCc1ccc(-c2nc(SCC(=O)NC3CCS(=O)(=O)C3)n[nH]2)cc1 (stereo unspecified),inactive
20,O=C(CSc1ncnc2ccccc12)Nc1cccc(S(=O)(=O)N2CCOCC2)c1,inactive
21,O=C(CCCCCCC(=O)NCc1ccccc1)NCc1ccccc1,inactive
22,COc1ccccc1NC(=O)CN(Cc1ccco1)C(=O)c1cccs1,inactive
23,CC1(C)Cc2c(cnn2-c2ccccc2)C(NC(=O)CCCN2CCCCC2=O)C1 (stereo unspecified),inactive
